BRCA1 expr up – qHTS Assay to Identify Small Molecule Activators of BRCA1 Expression. MCF7-BRCA1-FFLuc reporter, luminescence, 48 h; response scale: scaled: vehicle 0%, 10 µM genistein 100%. 1.1% of 380,000 active. Potency, µM (highest dose often 46.1 µM), for the others: top-dose activation, most hits filed as activators; further: potency means the concentration at half of the fitted maximal effect; nearly all actives have a fitted effect of over 80% in size
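Luminescence from a BRCA1-driven firefly luciferase in MCF7 cells was the read-out, taken 15 min after substrate addition following 48 h compound exposure at 37 °C. Data were normalized to a 10 microM genistein control and DMSO vehicle.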
p53 reactivator – qHTS assay for re-activators of p53 using a Luc reporter | H1299 p53-A138V BP100-luciferase reporter, luminescence, 24 h | Potency, µM (series often up to 92.2 µM), for inactives: at the highest dose activity change, positive = activation, usual class: activators | 0.063% of 320,000 active | AID 504706, 2011; further: potency means the concentration at half of the fitted maximal effect; % of control where 0% means no effect; nearly all actives have a fitted effect of over 45% in size
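p53-null H1299 cells stably carrying temperature-sensitive p53-A138V and a BP100-luciferase reporter were pinned with compounds (4-point, 1:5 series) and held 24 hrs at 37 deg C. Luminescence was read 10 min after detection reagent.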
TCR act – Activators of T cell receptors: qHTS campaign; primary human leukocytes, anti-CD3, IL-2 HTRF, 48 h; Potency, µM (highest dose often 9.22 µM), without a hit: at the highest dose activation of IL-2 secretion, usual class: activators; 330,000 tested, under 10 active; further: % of control where 0% means no effect
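Human primary leukocytes + a-CD3 beads + cpd, 48 hr; IL-2 in supernatant by HTRF (ex 320nm / em 665nm). No co-stimulatory signal supplied.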
Mito fusion yeast – qHTS Assay for Small Molecule Inhibitors of Mitochondrial Division or Activators of Mitochondrial Fusion | Potency, µM (doses to about 46.1 µM), for the others: at the highest dose growth rescue (activation), usual class: activators | 0.23% of 320,000 active | AID 485298, 2010 | S. cerevisiae fusion-defective mutant growth rescue, CellTiterGlo 48 h; further: potency means the concentration at half of the fitted maximal effect; % of control where 0% means no effect; nearly all actives have a fitted effect of over 45% in size
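Compounds are tested for their ability to restore growth of mitochondrial fusion-defective yeast strains at non-permissive 37C in YPEG medium over 48 hours. Viability is quantified by luciferase luminescence.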
IL-2 act – qHTS of IL-2 Activators; AID 652025, 2013; IL-2 activation reporter assay, cell-based qHTS; stimulated with anti-CD3/CD4/CD28 beads; in transgenic mouse T cells; activation, % (series mostly up to about 46 µM); 0.065% of 360,000 active; in the data active means activation above about 50%; inconclusive means mostly about 30% to 49%; further: 0% is about no effect
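Quantitative HTS in unstimulated transgenic mouse T cells, with memory T cells as non-tolerant control and PMA/ionomycin as tolerance-bypass control. Compound pretreatment lasted 60 minutes before 18 h bead stimulation; EGFP/DsRed fluorescence read.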
* = called active by the depositor; ? = inconclusive; . = not tested or not shown; [ ] = remark or other dose. Only some compounds are listed: those with a hit (about 1.3% of all), similar ones and a draw of the others. Unless noted, the call rests on the fitted dose curve; in most records, active means well fitted curve in the direction sought with a large enough effect; inconclusive means small, poorly fitted or top-dose-only effect, or another doubt; inactive means no such curve, though single readings can be large; an effect the other way counts as inactive or inconclusive.

SMILES	BRCA1 expr up	p53 reactivator	TCR act	Mito fusion yeast	IL-2 act
CN=C1S/C(=C\c2ccc(O)c(OC)c2)C(=O)N1C	10µM*	.	3%	.	-1
COc1cc2c3nnc(-c4ccccc4)c-3cn(Cc3ccccc3F)c2cc1OC	1%	4%	2%	-2%	176*
Nc1ccc(C(=O)OCc2nc3c(ccc4ccccc43)[nH]2)cc1	7.1µM*	?	2%[46.1 µM]	24%	-1
Cc1ccc(-c2csc(NC(=O)CSc3nc(C)cs3)n2)cc1	11µM*	?	8%[46.1 µM]	3%	-1
CCCOc1ccc(CNC(=O)Cc2cccs2)cc1	7.9µM*	?	0%	-5%	-1
CCCCN1C(=O)/C(=C2/Sc3ccc(OC)cc3N2CC)SC1=S	0%	?	.	1%	118*
O=C(CN(CCc1c[nH]c2ccccc12)S(=O)(=O)c1ccccc1)N1CCCCCC1	-28%	.	.	.	.
CCC(=O)N(CC)c1nc(-c2ccc(OC)cc2)cs1	11µM*	?	-4%	-3%	-3
O=C(NCCc1nc(-c2ccc(F)cc2)no1)c1ccc(F)cc1	-12%	4%	14%	13%	1
N#C/C(=C/c1ccc(N2CCCCC2)o1)C(=O)Nc1ccc(Cl)cc1	4.5µM*	?	.	2%	?
COc1ccc2c(c1)C1=NN(/C(C)=C/C(C)=O)C(c3cccc(F)c3)C1CC2 (stereo not given)	-55%	17%	-2%[46.1 µM]	18µM*	-2
N#Cc1ccccc1NC(=O)CSc1nccn1CCc1ccccc1	11µM*	?	.	4%	0
N#Cc1c(N)nc2c(c1N)CC(CO)O2 (stereo not given)	0%	4%	-4%	4%	-3
Cc1ccccc1OCC(=O)Nc1ccc2c(c1)Cc1ccccc1-2	?	3%	-5%	-2%	-2
O=C(c1ccco1)n1nc(-c2ccccc2)nc1NCc1ccc(F)cc1	9%	.	.	.	.
CC(C)Nc1oc(-c2cccc3ccccc23)nc1C#N	14µM*	10%	0%	11%	0
Cc1[nH]n(-c2ccccc2)c(=O)c1C=Nc1ccc2[nH]c(=O)[nH]c2c1	0%	1%	4%	-5%	52*
COc1ccc(C(=O)Nc2ccc3ccccc3c2)cc1OC	5.6µM*	.	.	1%	-1
Cc1ccc(CNc2ncnc3c2cnn3-c2ccc(Cl)cc2)cc1	.	.	.	-4%	.
COc1ccccc1-c1noc(-c2ccc(NCc3cccnc3)c([N+](=O)[O-])c2)n1	-34%	.	.	.	.
COc1ccc(-c2cc3ccc(OC)cc3cn2)cc1	?	?	-1%	1%	-1
N#Cc1cc2c(nc1SCc1ccccc1)CCC2	14%	6%	-4%[46.1 µM]	-5%	-3
CCCCNC(=O)CO/N=C(\C)c1cc2ccccc2o1	77%	?	2%[46.1 µM]	-2%	-1
COc1ccc(-n2c(/C=C(\C)O)nc(=O)c3c(C)cc(C)nc32)cc1	-28%	14%	.	20µM*	0
O=C(Nc1ccc(Br)c(C(F)(F)F)c1)c1ccc(C(F)(F)F)cc1	-90%	?	-5%	-26%	-5
SMILES	BRCA1 expr up	p53 reactivator	TCR act	Mito fusion yeast	IL-2 act
CN(N=Nc1ccc([N+](=O)[O-])cc1)c1ccccc1	3.5µM*	?	2%[46.1 µM]	-6%	-5
O=C(CCCc1ccccc1)Nc1cccc([N+](=O)[O-])c1	13µM*	16%	3%	3%	2
CCCCOC(=O)c1ccc(NC(=O)CC2NCCNC2=O)cc1 (stereo not given)	0%	.	.	.	.
S=C(c1ccc(-c2ccc(Cl)cc2Cl)o1)N1CCCC1	49%	10%	2%	-10%	1
CC(NC(=O)CCc1nnc(Cc2cccc(C(F)(F)F)c2)o1)C1CC1 (stereo not given)	55%	12%	5%	0%	-1
Cc1c(-c2ccccc2)[nH]n2c(=O)c3c(nc12)CCCC3	3.2µM*	?	3%[46.1 µM]	-2%	0
O=C(NCCc1ccccc1)c1cccc(NC(=O)C2CC2)c1	6.3µM*	.	0%	.	0
O=C(CNC1CCCCC1)Nc1cccc([N+](=O)[O-])c1	38%	.	4%	.	0
CC(C)CN1CCC(Oc2cccc(C(=O)NCCc3ccccc3)c2)CC1	-14%	40µM*	-4%	-1%	0
Cc1c(C)c2ccc(OCC(=O)c3ccccc3)cc2oc1=O	6.3µM*	11%	-4%	-32%	-3
COc1ccc(NC(=O)/C(C#N)=C\c2ccc(OCc3ccc(C(=O)O)cc3)c(OC)c2)cc1	67%	6%	-4%	15%	-3
O=C(NC(=S)Nc1ccc2c(c1)OCO2)c1ccc(Cl)cc1	6.3µM*	?	2%[46.1 µM]	2%	-1
O=C(O)CC(CC(=O)Nc1ccc(-n2ccc(C(F)(F)F)n2)cc1)c1ccccc1 (stereo not given)	2%	1%	-2%	1%	0
COc1ccc(CNCc2ccccc2)cc1COc1ccc(NC(C)=O)cc1	0%	.	.	.	.
CC(C)OC(=O)CCC(=O)Nc1nc2ccccc2s1	66%	15%	0%	-2%	-1
CCN(CC)c1ccc2nc3c4ccccc4c(=O)cc-3oc2c1	0.89µM*	.	2%	0%	-6
N#Cc1ccc(NC(=O)COc2ccccc2C(=O)Nc2ccccc2)cc1	0%	.	.	.	.
CCc1ccc(NC(=O)CSc2nnc(-c3ccccc3)n2C)cc1	8%	.	.	.	.
COc1ccc(NC(=O)CCn2cnnn2)cc1	.	.	.	2%	.
COc1ccc(Nc2nc(N)nc(COc3ccc(OC)cc3)n2)cc1	11%	5%	0%	-1%	-2
N#Cc1cc2c(nc1SCc1ccncc1)CCC2	11µM*	?	0%	11%	1
O=C(CSc1nc2ccccc2[nH]1)Nc1ccccc1F	7%	-5%	1%	3%	2
CCC(=O)Nc1ccc(-c2nnc(SCc3ccccc3)n2C)cc1	6%	.	.	.	.
Cn1c(NCc2ccccc2Cl)nc2ccccc21	3.5µM*	.	-3%	.	-2
C[n+]1ccc(/C=C/c2ccc(C=S)cc2)c2ccccc21	-73%	.	.	.	.
COc1ccc(OC)c(/C=C/c2nc3ccccc3[nH]c2=O)c1	-45%	-1%	-4%	23%	139*
Cc1ccsc1CCNC(=O)C1CCC(=O)N(CCc2cccc(F)c2)C1 (stereo not given)	7.9µM*	?	-2%	2%	-2
CSc1nc2ccc(NS(=O)(=O)c3cccc(Cl)c3Cl)cc2s1	-26%	10%	3%[46.1 µM]	35µM*	0
O=C(Oc1ccc(-c2ccccc2)cc1)N1CCCCC1	7.1µM*	.	-16%	-5%	0
CN(C)/C=C(\C#N)C(=O)Nc1ccc(F)c(Cl)c1	7.9µM*	16%	-1%	-1%	-1

Screening results deposited in PubChem by National Center for Advancing Translational Sciences (NCATS).
